Most compounds without a hit are left out; they make up all but 2.3% or so of the library.
Rce1 inhib: yeast Rce1p protease inhibitors, primary screen, biochemical, fluorescence, cell-free homogeneous; CAAX prenyl protease 2 (Saccharomyces cerevisiae (strain ATCC 204508 / S288c)), Q03530; yeast membranes, quenched prenylated peptide cleavage fluorescence; calls only; hit rate 0.27% among 290,000; AID 2563, 2010;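 active = fall in fluorescence gain of 50% or more versus controls, with final raw signal at or below 3038400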;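 also: plate controls were neutral control wells for no effect and wells lacking membranes for full effect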
Target sequence (Q03530 whole entry, looked up): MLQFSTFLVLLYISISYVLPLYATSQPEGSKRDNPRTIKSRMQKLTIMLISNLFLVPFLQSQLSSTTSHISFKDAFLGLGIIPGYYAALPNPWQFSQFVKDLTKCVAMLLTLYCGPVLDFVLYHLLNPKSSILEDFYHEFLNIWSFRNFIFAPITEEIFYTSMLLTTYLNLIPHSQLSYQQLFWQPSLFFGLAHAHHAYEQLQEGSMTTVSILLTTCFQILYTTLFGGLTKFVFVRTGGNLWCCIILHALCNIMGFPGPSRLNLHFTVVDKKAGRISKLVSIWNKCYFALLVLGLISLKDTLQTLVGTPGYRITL
PfM18AAP inh: PfM18AAP inhibitors, malaria aminopeptidase, primary screen, biochemical, QFRET, recombinant enzyme. AID 1822, 2009. M18 aspartyl aminopeptidase (Plasmodium falciparum 3D7). inhibition, % at 7.35 µM. hit rate 1.2% among 290,000. H-Glu-NHMec fluorogenic cleavage;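 active = inhibition above the campaign mean inhibition over all tested compounds plus 3 SD, cut at about 28% in these data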;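 also: 0% = plate median of test compound wells and 100% = 2 mM ZnCl2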
Kir21 block: inhibitors of mouse Kir2.1 inward-rectifier potassium channel | B-score at 10 µM | HEK293-Kir2.1, FluxOR thallium flux fluorescence; active compounds read low | hit rate 0.85% among 310,000;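 active = fluorescence ratio B-score at or below minus 3 SD of library scores, with starting-brightness B-score within 2 SD, cut at about -4.2 in these data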;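 also: channel flux triggered by added potassium and thallium sulfate stimulus; B-score of peak minus minimum fluorescence over baseline after thallium stimulus; more negative B-score means stronger Kir2.1 block with less thallium influx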
DNA FID counter: compounds displacing fluorescent DNA intercalator, primary screen, artefact control for HCV NS3 helicase inhibitor project, biochemical, FID fluorescence. hit rate 0.17% among 290,000. inhibition, % at 7.9 µM. AID 1845, 2009. DNA fluorescent intercalator displacement; in the data active = inhibition above about 37%;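 also: 0% = vehicle and 100% = reference compound; higher means more ethidium bromide displaced from hairpin DNA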
An asterisk follows results filed as active; i = inactive; . = no result given; + = active, no number.

SMILES	Rce1 inhib	PfM18AAP inh	Kir21 block	DNA FID counter
COc1cccc(NC(=O)CN(C)C(=O)c2oc3c(ccc4ccccc43)c2C)c1	i	.	-1.9	.
O=c1c(O)c(-c2ccc(O)cc2O)oc2cc(O)cc(O)c12	.	30*	.	-1
CCCN(CC(=O)Nc1ccc(F)c(F)c1F)C(=O)CCc1nc2ccccc2c(=O)[nH]1	i	.	0.98	.
CCc1ccccc1NC(=O)c1ccc2nc(N3CCOCC3)sc2c1	i	-1	0.27	-34
O=C(NCCN1CCOCC1)NC1(C(F)(F)F)Oc2ccccc2O1	i	72*	1.6	-1
Cn1nccc1C(=O)Nc1sc2c(c1C(N)=O)CCCC2	i	2	-0.4	-5
O=C(OCCCN=C1NS(=O)(=O)c2ccccc21)c1ccc([N+](=O)[O-])cc1	i	-10	1.9	1
O=C1C(Cl)=C(Nc2ccccc2)C(=O)c2ccccc21	i	6	-0.48	4
O=c1c2ccccc2cnn1Cc1n[nH]c(=S)n1-c1cc(Cl)cc(Cl)c1	i	30*	-0.11	-17
CCN(CC)S(=O)(=O)c1ccc(NC2=NS(=O)(=O)c3ccccc32)cc1	i	4	-0.36	0
Cc1cccn2c(=O)c3cc(C(=O)NCc4ccco4)c(=N)n(CCOCCO)c3nc12	i	29*	-2	5
CC(C(=O)NCCCc1ccccc1)c1ccc([N+](=O)[O-])cc1 (configuration not stated)	i	2	-4.4*	-3
CCc1ccc2nc(N=C(N)N)nc(C)c2c1	i	-10	-6.1*	7
Cn1c(=O)c2[nH]c(-c3ccccc3)nc2n(C)c1=O	.	1	.	0
CN1CCN(C(=S)NC(=O)c2ccccc2Cl)CC1	+	5	0.95	-9
C#CCn1c(-c2cccs2)nc2ccccc21	i	-6	1.6	-12
CN1CCCC(OC(=O)c2cc(Cl)cc(Cl)c2)C1 (configuration not stated)	i	-3	-4.3*	14
CN(C)S(=O)(=O)c1ccc(C(=O)NCc2nnc(SCC(=O)NCc3ccco3)o2)cc1	i	-8	-0.79	-7
COC(=O)c1ccn(CC(=O)NC2CCCCC2)n1	i	0	0.93	-2
CC1CCN(CCOc2ccc(OCc3ccccc3)cc2)CC1	i	3	-7.1*	13
Cc1cccc(CS(=O)(=O)c2nnc([C@H](Cc3ccccc3)NC(=O)OC(C)(C)C)o2)c1	i	-145	-8.1*	-32
CC(C)Sc1nc2sccc2c(=O)n1-c1ccccc1	i	-5	0.71	-32
COCC(=O)n1nc(NCc2ccc(OC)cc2)nc1NCc1ccc(OC)cc1	i	28*	-0.06	-23
COc1ccc(C(=O)NC(=S)Nc2ccc(N3CCOCC3)c(Cl)c2)cc1[N+](=O)[O-]	i	8	-0.03	8
CCC(C)NCCOc1ccc(C(C)(C)c2ccccc2)cc1 (configuration not stated)	i	13	-12*	39*
SMILES	Rce1 inhib	PfM18AAP inh	Kir21 block	DNA FID counter
CC(=O)NC1=C(Nc2ccc(N(C)C)cc2)C(=O)c2ccccc2C1=O	i	29*	1.8	-6
CCOC(=O)/C(C#N)=C1/CCCCCN1C	i	-8	-0.31	0
COc1ccc(S(=O)(=O)CC(O)CN2CCCC2=O)cc1 (configuration not stated)	i	-5	-3.1	-2
CCOc1ccc(NS(=O)(=O)c2ccc(C(=O)N(C)CCc3ccc(OC)c(OC)c3)cc2)cc1	i	5	0.65	-50
Cc1ccc2nc3c(c(N)c2c1)CCN3C	+	22	-0.42	42*
CN(C)CCCN(C(=O)c1cc(-c2cccs2)nc2ccccc12)c1nc2ccc(F)cc2s1	+	-9	-0.42	40*
CC(=O)Nc1ccc(NC(=O)C2CCCN(c3nnc(-n4cccc4)s3)C2)cc1 (configuration not stated)	i	3	-4.6*	-23
CC(C)CC(=O)Nc1cccc(-c2nc3ccccc3[nH]2)c1	i	-8	0.42	-3
O=C(NC(=S)NNS(=O)(=O)c1ccccc1)c1cccnc1	i	31*	-0.5	10
Cc1ccc(CN(C)C(=O)c2cc(COc3cccc(C(F)(F)F)c3)on2)o1	i	-19	-4.6*	-9
CCOC(=O)c1c(CSC(=N)N)n(C)c2cc(Br)c(OC(C)=O)cc12	i	4	-6.7	13
CCc1nnc(NC(=O)c2cccnc2SC)s1	i	-3	0	-1
CCN(CC(=O)Nc1ccc(NC(C)=O)cc1)C(=O)c1cccc(S(=O)(=O)N2CCCC2)c1	i	.	-1.2	.
O=C(O)CSCC(=O)Nc1ccc(-c2nc3ccccc3s2)cc1	+	14	-0.14	-28
CCCc1nn(C)c(C(N)=O)c1[N+](=O)[O-]	i	4	0	-2
Cc1ccc(S(=O)(=O)Oc2ccc(C3C4=C(CCCC4=O)N(CCC(=O)O)C4=C3C(=O)CCC4)cc2Cl)cc1	+	4	-0.41	-26
Cc1ccc(C(=O)Nc2cccnc2Cl)cc1Cl	i	-3	0.23	-1
COC(=O)c1c(NC(=O)C(=O)NCCCN2CCOCC2)sc2c1CCCC2	i	1	-5*	13
O=C(NC1CCN(Cc2ccccc2)CC1)c1ccccc1OCc1ccccc1	i	2	-4.3*	-5
COc1ccc(CCNCC(O)Cn2c3ccccc3c3ccccc32)cc1OC (configuration not stated)	i	0	-10*	26
COc1ccccc1N1CCN(C(=O)C2CCN(C(=O)c3cccc(Cl)c3)CC2)CC1	i	4	-0.53	-54
CN(C(=O)COC(=O)C1CSC2(C)CCC(=O)N12)c1ccccc1 (configuration not stated)	i	.	1.4	.
CCc1ccc(CN(C)C(=O)c2cc(COc3cccc(C(F)(F)F)c3)on2)nc1	i	-2	-1.4	-45
Nc1ccc(Oc2ncccn2)cc1	i	28*	0.79	1
S=C(NCc1ccccc1)NC1CCCc2ccccc21 (configuration not stated)	i	-5	-6.2*	-13
SMILES	Rce1 inhib	PfM18AAP inh	Kir21 block	DNA FID counter
CCOC(=O)CCc1c(C)n(CC)c2cc(-c3ccccc3OC)nn2c1=O	i	-1	-0.96	-26
COC(=O)c1ccc(CSc2nnc(NC(C)C)s2)o1	i	-5	-0.53	1
COc1ccc(Cn2c(N)c(S(=O)(=O)c3cccs3)c3nc4ccccc4nc32)cc1	+	1	-0.85	2
COc1ccc(CN2CCc3c([nH]c4ccccc34)C2)cc1Br	.	14	-4.3*	10
CC(=O)/C=C1/C(=O)Nc2ccccc21	i	15	-5.2*	-1
CC(C)(C)C(=O)Nc1sc2c(c1C#N)CCN(Cc1ccccc1)C2	i	29*	0.37	-18
COc1cc(C(=O)Nc2ccc3c(c2)OCCO3)ccc1OC(F)F	i	2	0.04	-2
COc1ccc2cnn(CCOc3cc(C)ccc3C(C)C)c(=O)c2c1OC	i	-8	-4.8*	-35
O=C(Nc1ccc(Oc2c(F)c(F)c(F)c(F)c2F)cc1)OC1CCN2Cc3ccccc3N=C12 (configuration not stated)	i	0	-0.08	-2
C=CCc1ccc(OCCN2CCc3ccccc3C2)c(OC)c1	i	-1	-10*	6
CC(C)(C)n1nnnc1C(c1ccncc1)N1CCN(c2ccc(O)cc2)CC1 (configuration not stated)	i	30*	1.1	-9

Screening data from PubChem BioAssay.
